Measurements published in the supplement of paper PMC3334620.
In all, about 33,000 sequences were measured (“E-score (-0.5 to 0.5)”: median about -0.013, highest 2% from about 0.3 on). This is one part of a sample in which the highest values are shown more often than they occur.

These sequences were tested against T1, Msn1 (UniProt P22148) (assay: PBM E-score (8-mer binding enrichment) (E-score (-0.5 to 0.5)); higher = stronger / more preferred TF binding). Conditions: protein concentration: 200 nM; construct: GST-full length.
T1 sequence: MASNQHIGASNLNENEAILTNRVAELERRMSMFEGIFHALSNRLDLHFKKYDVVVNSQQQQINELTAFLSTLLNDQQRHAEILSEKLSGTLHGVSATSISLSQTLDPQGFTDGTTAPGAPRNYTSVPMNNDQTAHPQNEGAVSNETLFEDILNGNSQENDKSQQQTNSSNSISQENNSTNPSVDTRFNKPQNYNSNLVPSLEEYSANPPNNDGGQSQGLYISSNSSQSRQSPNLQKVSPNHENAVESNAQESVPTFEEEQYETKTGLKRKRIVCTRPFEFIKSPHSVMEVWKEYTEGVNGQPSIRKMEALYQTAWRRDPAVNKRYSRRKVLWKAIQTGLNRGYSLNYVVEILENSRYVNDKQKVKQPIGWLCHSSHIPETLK
In short: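 For each ungapped eight-base word taken together with its reverse complement, the Universal PBM Analysis Suite assigned an E-score. Binding data came from GST-tagged yeast transcription factors, applied at about 100-200 nM, on universal all-10-mer Agilent arrays made double-stranded by primer extension. Fluorescent anti-GST marked bound protein, and scans were normalised with masliner.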

Sequence	PBM E-score
TGTCCGAA	0.452
GCTTGTAC	0.267
CAGTACAA	0.262
TACACTGA	0.0723
GAATGTAA	-0.0699
GACAAAGC	0.393
CGAGTGCG	0.0204
AGATTGCC	-0.0449
CCGACTGC	-0.00611
CCAAGAAA	0.0697
CCCTGCTC	-0.172
AAAATTCG	0.232
CGCCCTTA	-0.0904
TGCAGACA	0.33
CAACCATC	-0.177
ATGTCAGC	0.194
CCGTGAAC	0.0411
ACTGGCAA	0.0309
CTCTGTAC	0.0138
CGGACAAG	0.418
CCTGTTGA	-0.00042
AAAGACAA	0.418
AGAAGCTA	-0.135
TACTTCAA	0.16
ACCATGGG	-0.161
ATTTCGGA	0.239

Sequence	PBM E-score
CCTGCCAA	-0.125
ACTTGCCT	-0.136
CTGTACAA	0.161
CGGTCGCA	-0.0568
GGTGACAC	-0.0303
CTGGGACA	0.444
CTTGTCAA	0.162
GACAAGTA	0.369
AATTAGTG	0.33
GTCCTACA	0.385
CATAGATC	0.0219
AAACCTTC	-0.288
CCCGGACA	0.425
ACATTCTG	0.162
TACATGAA	0.117
GTGTGACA	0.17
CCGTTGCA	0.0113
ATTTCCCG	0.188
AAGACACG	0.248
CGCCAATC	-0.0945
CAAAACTG	0.127
GTGGACAA	0.468
GTGGGATA	-0.0948
TGACATAA	0.364
ACGACATG	0.364
AACCTTCT	-0.205

Sequence	PBM E-score
GAGGACTA	0.0516
CACAGACG	-0.0835
CGACTTTA	0.201
CTAGCGCA	-0.153
ATGTGTCG	0.194
CATTGCGA	-0.0316
ATGTCTAC	0.313
CCTGCAAA	-0.188
TCAACGGA	-0.0103
CTGGGACC	-0.269
ATTGGAAG	-0.0559
GAAATGGA	-0.0913
CTGGGGCC	-0.384
GTTAGAAA	-0.0269
GTTGTCAA	0.0641
GTAGGATA	-0.0803
ATTTCTCG	0.255
GGGGACAA	0.456
AGGGCCTC	-0.236
GAAAAGTA	0.167
AATGGAAT	0.238
AAAAATTC	0.182
CTATGTCC	0.461
ATGACACC	0.0663
ATTGTCCG	0.468
GTTTAATA	0.315

Sequence	PBM E-score
TATAGATA	0.0139
AAATGTTG	-0.0982
ACGGGACC	-0.247
GGTGTCGA	-0.0245
AGCACACG	-0.0792
GCGGTCAC	-0.172
ACTTGTGC	-0.14
AAACGTCT	0.24
GACACGCA	0.198
CTTGTTAA	-0.0116
ATATGTAC	0.371
GTCTCAGA	0.0346
GACATCTA	0.404
CATTATGC	-0.00798
GTGAGAGA	-0.0903
ATAAAGTC	0.305
CATTTGCC	-0.00883
TAGGTGAA	0.0103
ATGTCGCA	0.38
CGCCGGCG	0.204
AATTTCAG	0.127
TACAAAGA	0.208
CGCGGACC	0.0148
CTGCGATA	0.0274
GAATTGTA	0.151
CGTAAGTA	0.0282

Sequence	PBM E-score
ATTCGCTG	0.00671
GAGGACTC	-0.078
GTCCTAAC	0.36
CTGTCCGC	0.114
ACTATGAA	0.112
CAGAATAA	0.0293
AGTGGGAC	0.118
GAGGACCC	-0.218
CAAATGTC	0.471
AGCTTTCC	-0.198
ATTTATAC	0.176
AGTTGTCA	0.295
GTCAGAGA	0.0303
GCACATGA	-0.0829
GAGACACA	0.272
TACGGAAA	0.17
GCCGACGC	0.0201
CACATACC	0.0401
AGGTGCCC	-0.275
AAGTCCTG	0.292
ACAAATAT	0.404
CCCTTACC	-0.181
GTAAGGAC	0.268
GCTGCTCC	-0.218
CGGTAGTC	-0.00298
GGTTTGCA	-0.172

Sequence	PBM E-score
AACGTTAA	0.137
GACATCCC	0.374
CGCGCCCG	-0.0907
CATCAGTA	0.0122
CGCAAAGC	0.0415
GGTCCAAA	-0.0431
CAGGACAA	0.481
CTTGTACC	0.286
GAGAACTC	-0.162
CATTGTCG	0.21
ACCGTCTA	-0.11
AATCCTTA	-0.134
CGCATGTA	0.0633
GAAGGATA	-0.142
ATCGCTAG	0.022
CGCCTCTA	-0.0484
ACGTACAG	-0.0675
GGTCCGAA	0.128
CAACAAAC	-0.0143
TCACTTCA	-0.0878
CCACATAC	0.0664
CGTGACAA	0.309
GGGGGAAC	-0.456
ATATCCGG	0.11
ACTTGTCT	0.407
CGACAAGC	-0.0394

Sequence	PBM E-score
CAATGTAC	0.195
CGTACCAA	0.182
AAATGAGT	0.0295
ACCTTCTC	-0.183
AGGGTTTG	-0.0242
ACATAAAT	0.307
ACAGTACA	0.189
AGGCATGA	-0.183
ACACAAAA	0.296
GCCCATGA	-0.081
ATTGTTTG	0.202
TCACGACA	0.322
ACTTTGTG	0.0353
CTAGTGGA	-0.211
GATGTATA	-0.11
CATGTCAG	0.208
CTAACTTA	0.227
CAGACAAA	0.451
ACAGCGTG	0.0507
CCACAAAA	0.0569
GTGCGGGA	-0.0606
